An excerpt weighted towards active compounds, which were near 2.4% of everything screened.
CHT allo act: human CHT allosteric activation. Q9GZV3. CHT-expressing cells, membrane potential dye, choline EC20; hits give high values; LV-AA mutant CHT in HEK293 cells. B-score at 10 µM. 0.49% of 310,000 active;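 active = initial fluorescence not abnormally high and integrated response B-score, plate-corrected, over 3 SD above library mean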
CHT inh: inhibits the human high affinity choline transporter. Q9GZV3. B-score at 10 µM. 0.86% of 310,000 active. CHT-expressing cells, membrane potential dye, choline response; hits give low values;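 active = B-score over 3 SD under the library average, and starting fluorescence ratio not unusually high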;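 also: choline stimulus applied at its EC90 after an EC20 pre-addition; B-score computed on integrated fluorescence ratio after choline addition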
TMEM16A act: activators or potentiators of mouse TMEM16A chloride channel; Q8BHY3; HEK293 TMEM16A/YFP-H148Q/I152L, iodide quench fluorescence; hits give low values; 0.3% of 340,000 active; AID 623877; B-score at 10 µM;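 active = fluorescence-ratio B-score plate-corrected deviation score at least 3 library SD below zero, with starting fluorescence score within 5 deviations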;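 also: channel opened by trigger with iodide after compound preincubation; score built on the fluorescence ratio of max minus min over baseline; more negative score means more quench and so TMEM16A activation or potentiation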
ANO1 block: blocks the mouse calcium-activated chloride channel TMEM16A; normalized B-score (activity score, 25-100; higher = stronger inhibition) at 10 µM; AID 588511; 1.2% of 310,000 active; HEK293 TMEM16A/YFP iodide influx fluorescence, ionomycin;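 active = ratio plate-corrected score three or more library SD toward inhibition, starting fluorescence score within five deviations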;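 also: score derived from kinetic fluorescence span divided by baseline fluorescence per well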
TMEM16A reconf: reconfirmed blocker of mouse TMEM16A calcium-activated chloride channel; 39% of 2,300 active; shares compounds with ANO1 block; HEK293 TMEM16A/YFP-H148Q, iodide quench fluorescence; ionomycin added to raise cell calcium; inhibition, % at 10 µM; AID 652189;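 active = mean duplicate percent inhibition, scaled so buffer wells are 0 and the reference blocker 100, over three buffer SD above buffer mean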
TMEM16A Ca cntr: counter-screen for TMEM16A inhibitors: effect on calcium mobilization | shares compounds with ANO1 block | TMEM16A/YFP HEK293, Fluo4 calcium mobilization | calcium response (% of ionomycin), % at 10 µM | 2% of 2,300 active | AID 652231;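 active = duplicate-averaged calcium signal over 20% of the ionomycin maximum, relative to buffer baseline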;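 also: each well's signal is peak minus trough fluorescence divided by its pre-addition baseline; 0% = buffer wells and 100% = ionomycin wells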
Parental YFP cnt: acts in parental YFP-HEK293 cells lacking TMEM16A, counter-screen | shares compounds with ANO1 block | 2,300 tested, under 10 active | iodide YFP quench, ionomycin | YFP ratio F(max-min)/F0 at 10 µM;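 active = yellow fluorescent protein signal ratio exceeding the buffer control mean by over 5 SD of those controls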;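 also: ratio is mean of duplicate wells from kinetic YFP trace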
ClC-1 rat inh: blocks the rat ClC-1 voltage-dependent chloride channel; CHO ClC-1-YFP, iodide influx fluorescence quench; iodide control reads 0, buffer control 100; 2,300 tested, under 10 active; shares compounds with ANO1 block; ratio percent, % at 10 µM;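 active = duplicate-mean ratio percent above the mean of iodide-only control wells, which defines zero, plus 5 of their SD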;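 also: higher percent means stronger block of ClC-1 iodide influx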
An asterisk follows results filed as active; i = inactive; x = not tested or not shown.

SMILES	CHT allo act	CHT inh	TMEM16A act	ANO1 block	TMEM16A reconf	TMEM16A Ca cntr	Parental YFP cnt	ClC-1 rat inh
COc1ccc(C2CC(=O)c3c(C)nc(N4CCN(Cc5ccccc5)CC4)nc3C2)cc1OC (configuration not stated)	i	i	i	100*	26.0%*	i	-0.914	-14.0
Cc1ccc(C)c(NC(=O)c2ccccc2O)c1	i	i	i	25*	36.0%*	i	-1.1	-2.0
Cc1c(O)ccc2c(-c3ccccc3)cc(=O)oc12	i	i	i	i	x	x	x	x
Cc1nc(-c2ccc(Cl)cc2)sc1C1(C)CC(c2ccc(Cl)cc2)=NO1 (configuration not stated)	i	i	i	25*	i	i	-0.934	0.0
CCOC(=O)c1ccc(NC(=O)CCS(=O)(=O)c2cccc3nonc23)cc1	i	i	i	i	x	x	x	x
Cc1ccc(SCCNS(=O)(=O)c2ccc3c(c2)OCCO3)cc1	i	i	i	25*	i	i	-1.14	-9.0

Screening results: PubChem BioAssay, Johns Hopkins Ion Channel Center
